Screening data as filed in PubChem.
KCNQ2 inh = inhibitors of rat KCNQ2 potassium channel; CHO-K1 KCNQ2, FluxOR thallium flux, 20 min; hits give low values; 1.1% of 310,000 active; O88943; B-score at 10 µM; AID 2156;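 active = fluorescence ratio B-score at most minus 3 library SDs, with starting brightness B-score within 2 library SDs, cut at about -5.5 in these data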
KCNQ2 enhance = potentiators of rat KCNQ2 potassium channel | 0.54% of 310,000 active | AID 2239 | B-score at 10 µM | O88943 | CHO-K1 KCNQ2, FluxOR thallium flux fluorescence; hits give high values;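 active = fluorescence ratio B-score at least 3 SD of library B-scores, with initial fluorescence B-score within 3 of them, cut at about 5.3 in these data; same plate scores as AID 2156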;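 note: B-score of peak minus minimum over baseline fluorescence ratio after K+ and Tl+ stimulus; positive B-score means potentiation of KCNQ2 with more thallium influx and brighter signal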
Kir21 confirm = confirmation of mouse Kir2.1 potassium channel inhibitors | shares compounds with KCNQ2 enhance | Kir2.1-expressing cells, FluxOR thallium flux fluorescence; hits give low values | Tl flux remaining, % of negative control (hits give low values), % at 10 µM | 41% of 2,300 active;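 active = Primary-screen hit whose thallium flux fell at least 3 control SD below untreated wells in both duplicates, with normal baseline fluorescence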;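 note: 0% = blank wells without stimulus and 100% = stimulated no-compound controls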
HEK293 ctr = parental HEK293 activity in Kir2.1 inhibitor counter-screen; shares compounds with KCNQ2 enhance; parental HEK293 cells, FluxOR thallium flux fluorescence; 0% = unstimulated blank wells; FluxOR signal as % of negative control (100 = no effect), % at 10 µM; 19% of 2,300 active;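 active = dye signal at least 3 control SD above or below untreated wells in both duplicates, raw fluorescence within 3, either direction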;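 note: percent is based on the flux ratio of peak minus minimum fluorescence over baseline F0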
CHO-K1 ctr = counter-screen for KCNQ2 potentiators: effect in parental CHO-K1 cells | shares compounds with KCNQ2 enhance | FluxOR thallium flux fluorescence; zero = vehicle mean+3SD, 100% = vehicle-minus-blank window | activity increase over 3SD of controls, % at 10 µM | 43% of 1,200 active;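 active = signal rise of at least 3 SD above the untreated control mean, in both duplicate wells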;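 note: counter screen of KCNQ2 potentiator hits so any rise reflects channel-independent effects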
KCNQ1 sel pot = human KCNQ1 counter-target activity of KCNQ2 potentiators; 28% of 1,200 active; CHO KCNQ1 stable, FluxOR thallium flux fluorescence; beyond 3SD, as % of vehicle-control signal; activation over 3SD threshold, % at 10 µM; AID 2283; shares compounds with KCNQ2 enhance;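 active = fluorescence ratio rise of at least 3 SD of vehicle wells above their mean, in both replicate wells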;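 note: 0% = vehicle mean plus 3 SD and 100% = vehicle minus unstimulated blank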
KCNQ2 pot conf = confirmation of rat KCNQ2 potassium channel potentiators. shares compounds with KCNQ2 enhance. CHO-KCNQ2 cells, FluxOR thallium flux fluorescence. potentiation, less the hit threshold, % at 10 µM. 68% of 1,200 active. AID 2287;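 active = fluorescence ratio rising 3 SD or more over the vehicle control mean in both replicates, plus primary screen hit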;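 note: peak minus minimum thallium fluorescence divided by baseline after K/Tl stimulus; 0% = vehicle mean plus 3 SD and 100% = vehicle minus unstimulated blank difference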
Kir21 spec = tests whether KCNQ2 potentiators also affect mouse Kir2.1; shares compounds with KCNQ2 enhance; HEK293 Kir2.1, FluxOR thallium flux fluorescence; activity over 3SD threshold, % at 10 µM; 2% of 1,200 active; AID 2345;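 active = fluorescence ratio rise of at least 3 SD above the vehicle-control mean, seen in both replicates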;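 note: 0% = vehicle mean plus 3 SD and 100% = vehicle minus no-stimulus blank window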
KCNQ2 W236L pot = rat KCNQ2 W236L mutant potentiation by KCNQ2 potentiators | shares compounds with KCNQ2 enhance | CHO KCNQ2-W236L, automated patch clamp current | current increase over 3SD of negative controls (%), hits give high values, % at 25 µM | 10% of 940 active | AID 2558;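 active = current increase at least 3 SD of the untreated controls above them in both duplicate recordings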
Target sequence (O88943 whole entry W236L, looked up): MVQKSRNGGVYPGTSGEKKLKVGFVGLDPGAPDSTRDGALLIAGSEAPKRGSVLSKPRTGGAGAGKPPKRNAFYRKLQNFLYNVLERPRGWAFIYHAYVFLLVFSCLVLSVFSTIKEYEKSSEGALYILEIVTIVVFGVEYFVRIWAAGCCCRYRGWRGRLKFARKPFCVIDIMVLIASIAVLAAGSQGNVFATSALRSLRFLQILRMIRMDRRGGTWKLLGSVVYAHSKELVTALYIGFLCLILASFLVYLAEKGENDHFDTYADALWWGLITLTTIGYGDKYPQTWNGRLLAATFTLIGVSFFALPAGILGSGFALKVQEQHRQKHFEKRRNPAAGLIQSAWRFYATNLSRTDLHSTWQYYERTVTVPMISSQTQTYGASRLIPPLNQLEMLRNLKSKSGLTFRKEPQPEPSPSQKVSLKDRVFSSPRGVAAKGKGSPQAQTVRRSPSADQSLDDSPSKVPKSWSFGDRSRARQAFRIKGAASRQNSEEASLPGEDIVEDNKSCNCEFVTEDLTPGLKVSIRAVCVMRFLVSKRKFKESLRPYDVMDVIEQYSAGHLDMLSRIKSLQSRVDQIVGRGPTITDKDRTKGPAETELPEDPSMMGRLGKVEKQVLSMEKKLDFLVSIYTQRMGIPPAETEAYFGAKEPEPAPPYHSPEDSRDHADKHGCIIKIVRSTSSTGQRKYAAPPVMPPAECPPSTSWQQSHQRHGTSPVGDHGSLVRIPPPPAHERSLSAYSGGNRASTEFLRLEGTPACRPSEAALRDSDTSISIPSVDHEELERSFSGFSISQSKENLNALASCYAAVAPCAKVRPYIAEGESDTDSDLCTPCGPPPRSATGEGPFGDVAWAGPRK
Active calls of the source: *; i = inactive; x = no result given. Hits are enriched below; roughly 1.6% of the tested compounds scored in any of these assays.

SMILES	KCNQ2 inh	KCNQ2 enhance	Kir21 confirm	HEK293 ctr	others
CC(Oc1ccc(Cl)cc1Cl)C(=O)N(C)c1ccccc1 (stereo not given)	i	x	50%*	i
CCOC(=O)C1CCN(C(=O)CCc2nc3sc4c(c3c(=O)[nH]2)CCCC4)CC1	i	0.13	x	x
CN(CC(=O)Nc1ccc(F)cc1)C(=O)COC(=O)C1CCN(c2ccc(C(F)(F)F)cn2)CC1	i	13*	i	i	CHO-K1 ctr=79*;KCNQ1 sel pot=-16;KCNQ2 pot conf=18*;Kir21 spec=-33;KCNQ2 W236L pot=i
CN1CCN(S(=O)(=O)c2cccc(C(=O)Nc3cc(C(F)(F)F)ccc3N3CCCC3)c2)CC1	i	x	x	x
O=C(COc1coc(CN2CCc3ccccc32)cc1=O)Nc1cccc(F)c1	i	0.15	x	x
CCOC(=O)N1CCN(Cc2c(O)ccc3ccccc23)CC1	i	x	x	x
Cc1ccc(N(CCC(=O)O)S(=O)(=O)c2ccccc2)cc1	i	0.81	x	x
C=CCN(c1ccccc1)S(=O)(=O)c1cccc(C(=O)OCC(=O)NCCOC)c1	i	1.3	x	x
Cc1nc2cc(NCc3nc4ccccc4n3Cc3ccccc3)ccc2n1C	i	x	x	x
COc1cc(Br)c(CCNC(=O)c2ccco2)cc1OC	i	0.54	x	x
CCC(NC(=S)NCc1ccc(F)cc1)c1ccc(C(C)C)cc1 (stereo not given)	i	7.2*	i	i	CHO-K1 ctr=78*;KCNQ1 sel pot=-13;KCNQ2 pot conf=21*;Kir21 spec=-29;KCNQ2 W236L pot=i
COc1ccc2nc(SCC(=O)Nc3ccc(S(=O)(=O)N4CCCC4)cc3)c(C#N)cc2c1	i	0.76	x	x
O=C(CCNC(=O)N1CC(=O)Nc2ccccc21)Nc1ccc(Br)cc1F	i	1.3	x	x
Cc1cc(Cl)c(S(=O)(=O)N2CCCCCC2)cc1OCC(=O)NC1CCCCC1	i	25*	i	130%*	CHO-K1 ctr=-1;KCNQ1 sel pot=-14;KCNQ2 pot conf=164*;Kir21 spec=-33;KCNQ2 W236L pot=i
Cc1nn(CC(=O)NCc2cccnc2)c(C)c1[N+](=O)[O-]	i	x	x	x
CCOC(=O)c1c(NC(=O)CCNCc2ccco2)sc2c1CCC2	i	x	28%*	i
Cc1cc(C)c2nc(NNC(=O)c3ccc(S(=O)(=O)N4CCCC(C)C4)cc3)sc2c1 (stereo not given)	i	1.8	x	x
O=C(NC1=NCCS1)c1cc(-c2cccc(Br)c2)nc2ccccc12	i	x	x	x
Cc1ccccc1CC(=O)NCC1CCCCC1	i	4.2	x	x
CN1CCN(CCCNC(=O)Nc2ccc([N+](=O)[O-])cc2)CC1	i	x	x	x
COCCNC(=O)NC(=O)CN1C(=O)NC(Cc2c[nH]c3ccccc23)C1=O (stereo not given)	i	1.2	x	x
Cc1cc(-c2csc3nc[nH]c(=S)c23)cc(C)c1C	i	15*	i	262%*	CHO-K1 ctr=-9;KCNQ1 sel pot=-17;KCNQ2 pot conf=36*;Kir21 spec=-20;KCNQ2 W236L pot=i
CCOC(=O)c1[nH]c(C)c(CC(C)C)c1C	i	2.4	x	x
O=C(Nc1ccccc1)N(Cc1ccccc1)CC(O)C(F)(F)F (stereo not given)	i	x	x	x
COc1ccc(NC(=O)c2ccccc2NC(=O)c2ccccc2)cc1	i	0.15	x	x
SMILES	KCNQ2 inh	KCNQ2 enhance	Kir21 confirm	HEK293 ctr	others
CN1CCC(NCCC(c2ccc(F)cc2)c2ccc(Cl)cc2)CC1 (stereo not given)	i	x	56%*	i
CCOc1ccc(CCNC(=O)c2cccc(C#N)c2)cc1OCC	i	1.2	x	x
COCC(C)NC(C(=O)Nc1cccc(C(C)=O)c1)c1ccccc1 (stereo not given)	i	0.75	x	x
CC(=O)N(Cc1ccccc1)c1nc(-c2ccccc2)cs1	i	0.02	x	x
CSC(=S)N/N=C/c1ccc(N(C)C)cc1	i	1.2	x	x
CCOC(=O)N1CCN(C(=O)CN(c2ccc(OC)cc2)S(C)(=O)=O)CC1	i	27*	i	i	CHO-K1 ctr=15*;KCNQ1 sel pot=-12;KCNQ2 pot conf=-24;Kir21 spec=-36
CCc1ccc(NC(=O)NCCN2CCCCC2)cc1	i	0.65	x	x
Cn1ncc2c(O/N=C(\N)c3ccc(C(C)(C)C)cc3)ncnc21	i	6.2*	i	i	CHO-K1 ctr=47*;KCNQ1 sel pot=-1;KCNQ2 pot conf=6.1*;Kir21 spec=-36;KCNQ2 W236L pot=i
COc1ccc(S(=O)(=O)N2CCC(C(=O)NCc3ccncc3)CC2)cc1OC	i	x	x	x
CCN(CC)S(=O)(=O)c1cc(NC(=O)COc2ccc(C#N)cc2OC)ccc1C	i	x	x	x
CC(CCc1ccc(O)cc1)NCCc1ccc(O)c(O)c1 (stereo not given)	i	0.9	x	x
O=C(COc1cccc(Br)c1)N/N=C1\CCCc2ccccc21	i	x	x	x
Cc1ccc(C)c(NC(=S)NNC(=O)c2csc3c2CCC(C)C3)c1 (stereo not given)	i	6.6*	i	171%*	CHO-K1 ctr=-19;KCNQ1 sel pot=-33;KCNQ2 pot conf=-4;Kir21 spec=-40;KCNQ2 W236L pot=i
CC(C)(C)c1csc(SCC(=O)Nc2ccc(Cl)cn2)n1	i	7*	i	i	CHO-K1 ctr=13*;KCNQ1 sel pot=10*;KCNQ2 pot conf=5.0*;Kir21 spec=-46;KCNQ2 W236L pot=i
O=C(NC(=S)Nc1ccccc1N1CCCC1)c1ccco1	i	7.5*	i	182%*	CHO-K1 ctr=69*;KCNQ1 sel pot=-30;KCNQ2 pot conf=-8;Kir21 spec=-42;KCNQ2 W236L pot=i
Cc1ccc(OCC2Cn3c(nc4c3c(=O)[nH]c(=O)n4C)O2)cc1C (stereo not given)	i	1.9	x	x
Cc1ccc(C)c(-c2cc(C(=O)Nc3nccs3)c3ccccc3n2)c1	i	x	x	x
c1ccc2c(c1)Sc1ccccc1-n1cnnc1-2	i	x	x	x
C=C(C(=O)Nc1ccccc1)c1ccc(C)cc1	i	0.01	x	x
CCOc1ccc2[nH]c(=O)c(CN(Cc3cccs3)C(CC)c3nnnn3C(C)(C)CC)cc2c1 (stereo not given)	i	x	x	x
O=C(CSc1nnc(-c2cccnc2)n1Cc1ccco1)c1ccc(Br)cc1	i	x	68%*	72%*
COc1ccc(OCC(=O)N2CCN(C(=O)c3ccc(F)cc3)CC2)cc1	i	x	x	x
Cc1ccc(C2CC2C(=O)NNC(=S)Nc2cccc(C)c2)cc1 (stereo not given)	i	9.2*	i	i	CHO-K1 ctr=-4;KCNQ1 sel pot=-12;KCNQ2 pot conf=64*;Kir21 spec=-54;KCNQ2 W236L pot=i
N#Cc1c(C(F)(F)F)cc(-c2ccc(Cl)cc2)[nH]c1=O	i	6.5*	i	i	CHO-K1 ctr=0.0*;KCNQ1 sel pot=-12;KCNQ2 pot conf=11*;Kir21 spec=-38;KCNQ2 W236L pot=i
Cc1cc(C)nc(/N=C(\N)Nc2ccc(C(C)C)cc2)n1	i	5.5*	i	i	CHO-K1 ctr=100*;KCNQ1 sel pot=-15;KCNQ2 pot conf=-17;Kir21 spec=-42
